Autofluor 339: intrinsic fluorescence of library compounds, ex339/em460 – biochemical, MLSMR library, data from DPM-DC assay, artefact control, profiling panel. 65,000 tested, 5.5% active. compound autofluorescence, ex339/em460 nm, NADH buffer; hits give high values; 1 = no-compound wells, NADH background. fluorescence fold increase at 10 µM;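 active means at 10 µM, mean starting fluorescence two-fold or more over control wells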;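 further: signal is the first read of a kinetic run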
Spn PMK inh: blocks S. pneumoniae phosphomevalonate kinase; purified PMK, PK/LDH-coupled NADH absorbance 340 nm; inhibition, % at 10 µM; 65,000 tested, 0.49% active; AID 539;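 active means top-ranked compounds by inhibition in the single 10 µM screen, taking a fixed number of the strongest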
Spn DPM-DC inh: blocks S. pneumoniae diphosphomevalonate decarboxylase; calls only at 10 µM; AID 556; 65,000 tested, 0.49% active; purified DPM-DC, PK/LDH coupled NADH fluorescence;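 active means the 320 compounds with the highest percent inhibition in the single-dose primary screen, excluding strongly autofluorescent ones, cut at about 32% in these data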;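 further: kinetic rate of NADH fluorescence loss reporting ADP formed by the decarboxylase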
MK inhibit: inhibitors of Streptococcus pneumoniae mevalonate kinase; purified MK, PK/LDH-coupled NADH absorbance 340 nm; inhibition, % at 10 µM; 65,000 tested, 0.48% active; AID 555;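 active means ranked among the strongest by inhibition in the single 10 µM screen, a fixed top-ranked set picked for dose follow-up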
NADH coupling: inhibition of NAD/NADH coupling enzymes, library profiling; coupled PK/LDH NADH assays, four targets; IC50, µM (highest dose often 10 µM); 65,000 tested, 0.02% active;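 active means single-dose screening hits from any of four coupled enzyme assays that gave an IC50 when retested across doses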;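 further: the DPM-DC format reads NADH fluorescence rather than 340 nm absorbance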
A340 absorber: compounds absorbing at 340 nm; compound absorbance at 340 nm, fold over control; fold change at 10 µM; 65,000 tested, under 10 active; AID 708;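 active means at 10 µM dose, initial 340 nm absorbance at least 2 fold that of control wells; inactive means change under 2 fold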;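 further: initial absorbance extrapolated from kinetic A340 decline of NADH oxidation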
Of the large screens only hits and unclear results are named; the others gave an inactive call. Hits are enriched below; roughly 6.3% of the tested compounds scored in any of these assays.

COc1ccc(N(Cc2cc3cc(OC)ccc3[nH]c2=O)C(=O)C2CCCO2)cc1 (stereo not given)	Autofluor 339 2.9
CN1CCCN(Cc2ccccc2C(F)(F)F)CC1	MK inhibit 57.0
Cc1ccc(N2CC(C(=O)Oc3cccc(N4C(=O)CCC4=O)c3)CC2=O)cc1 (stereo not given)	none
c1cncc(-c2nc(Oc3ccc(-c4nnco4)cc3)c3c4c(sc3n2)CCCC4)c1	Autofluor 339 2.1 (not shown: Spn DPM-DC inh)
CC(C)c1nc2oc3c(NCc4cccnc4)ncnc3c2c2c1CCC2	Autofluor 339 2.1
O=C(CCCn1c(=O)c2sccc2n(Cc2cc(=O)n3ccccc3n2)c1=O)NCc1ccco1	none
COc1cc2c(cc1NC(=O)CSCC(=O)O)oc1ccccc12	none
CCc1cc(=O)oc2cc(OCc3nn[nH]n3)ccc12	Autofluor 339 3
Cc1cc(NC(=O)CSc2ccc3nnc(-c4ccc(F)cc4)n3n2)no1	none
CCCOC(=O)CC1C(=O)NCCN1Cc1ccccc1C (stereo not given)	none
CCOc1cccc(C(=O)Nc2ccccc2OC(F)F)c1	none
C1CCN(c2nc(N3CCCC3)nc(N3CCNCC3)n2)C1	none
CC(C)c1ccc2oc(-c3cc(N)ccc3O)nc2c1	none
COc1ccc2[nH]c(=O)c(CN(Cc3nnnn3Cc3ccccc3)CC3CCCO3)cc2c1 (stereo not given)	Autofluor 339 2.1
OCCN=C(c1ccccc1)C12CN3CN(CN(C3)C1)C2	none
CC1CCN(C(c2cc3cc4c(cc3[nH]c2=O)OCO4)c2nnnn2CC2CCCO2)CC1 (stereo not given)	Autofluor 339 3.75 (not shown: Spn DPM-DC inh)
OCCCc1nc2n(n1)C(c1ccccc1)C=C(c1ccc(F)cc1)N2 (stereo not given)	Autofluor 339 2
Cc1ccc2c(c1)c1c(n2CC(O)Cn2c(C)nc3ccccc32)C(=O)CCC1 (stereo not given)	Autofluor 339 2 (not shown: Spn DPM-DC inh)
O=C(NCC1CCCO1)c1coc2nc3ccccc3nc12 (stereo not given)	Autofluor 339 2.5, Spn DPM-DC inh active
CCOC(=O)N1CCN(C(=O)C2CCCN(S(C)(=O)=O)C2)CC1 (stereo not given)	none
CCN(CC)C(=O)C1CCCN(C/C(C)=C/c2ccccc2)C1 (stereo not given)	Spn PMK inh 26.0
Cc1ccc2[nH]c3c(NCc4ccco4)ncnc3c2c1	Autofluor 339 3.77 (not shown: Spn DPM-DC inh)
COc1ccc(NC(=O)c2ccc(-n3nc(C)c[n+]3[O-])cc2)cc1	none
Cn1c2ccccc2c2c(C(=O)NCCCN3CCCC3=O)cn(C3CCCCC3)c(=O)c21	Autofluor 339 2.5 (not shown: Spn DPM-DC inh)
CCOC(=O)C1CCN(C(=O)c2cn(CCOC)c(=O)c3c2c2ccccc2n3C)CC1	Autofluor 339 4.9 (not shown: Spn DPM-DC inh)
CCOc1ccccc1-c1nc(C(N)=O)c2[nH]c(=O)n(-c3cccc(C)c3)c2n1	Autofluor 339 2.5
CCOc1ccc(OCC)c(NC(=O)CN2CCN(c3cccc(C)c3)C(C)C2)c1 (stereo not given)	MK inhibit 42
Cc1ccc(-c2nnc3ccc(SCC(=O)N4CCCCC4)nn23)cc1	none
CCC1(C)Cc2ccccc2-c2nc(NCCO)n(-c3ccccc3)c(=O)c21 (stereo not given)	Autofluor 339 2.3 (not shown: Spn DPM-DC inh)
CN(C)c1ccc(NC(=S)c2ccccn2)cc1	none
c1ccc(C(c2nnnn2C2CCCCC2)N2CCc3ccccc3C2)nc1 (stereo not given)	Autofluor 339 4
CCCc1cc(=O)oc2cc(OCC(=O)OC)cc(OCC(=O)OC)c12	Autofluor 339 2.1 (not shown: Spn DPM-DC inh)
O=C(O)C1CCN(c2nc(-c3ccccc3)nc3c2oc2ccccc23)CC1	none
N#Cc1c2c(c(N3CCN(c4ccccn4)CC3)n3c1nc1ccccc13)CCC2	none
CN(C)c1cc(NC(=O)CN2CCOCC2)c2ccccc2n1	none (not shown: Spn DPM-DC inh)
O=C(N1CCCCCC1)N1CCN(S(=O)(=O)N2CCCCC2)CC1	none
Cc1c2c(n3c(nc4ccccc43)c1C#N)N(Cc1ccccn1)CC2	Autofluor 339 4.9 (not shown: Spn DPM-DC inh)
CC(=O)Nc1cccc(NC(=O)c2oc3ccccc3c2C)c1	none
Cc1ccc(N2CC(C(=O)OCC(=O)C(C)(C)C)CC2=O)cc1C (stereo not given)	none
Cn1c(/C=N/n2cnnc2)nc2ccccc21	Autofluor 339 2.5 (not shown: Spn DPM-DC inh)
Cc1cc(N2C(=O)CCC2=O)n(-c2ccccc2)n1	none
CCOc1ccc2nc(NCCNC(=O)C3CC3)c(C)cc2c1	Autofluor 339 3.76 (not shown: Spn DPM-DC inh)
Cn1c(C(=O)Nc2ccc3c(c2)OCO3)cc2c(=O)n(C)c3ccccc3c21	Autofluor 339 2.3 (not shown: Spn DPM-DC inh)
Cn1c(SCCOc2cccc(Cl)c2)nnc1-c1ccncc1	MK inhibit 90
CCOC(=O)c1cc2sccc2n1CC(=O)N1CCN(C(=O)c2ccco2)CC1	none
COc1ccc(Cl)cc1CN1CCN(c2nc(C)cc(C)c2C#N)CC1	none
CCOC(=O)c1nn(-c2ccccc2)c(C(=O)OCC)c1N	Autofluor 339 3.8 (not shown: Spn DPM-DC inh)
COc1ccc(-n2nc3cc(C)c(NC(=O)CC(C)C)cc3n2)cc1	Autofluor 339 2.07 (not shown: Spn DPM-DC inh)
CC1(C)Cc2c(c(-c3ccco3)[nH]c(=O)c2C#N)CS1	none
CCC(C)NC(=O)c1ccccc1C(=O)NC(C)CC (stereo not given)	none
Cn1nc(-c2ccc(Cl)cc2)c2cc(C(=O)NCC3CCCO3)sc21 (stereo not given)	Autofluor 339 2.14 (not shown: Spn DPM-DC inh)
CC1=C(C(=O)N2CCOCC2)C(c2ccsc2)C2=C(CCCC2=O)N1 (stereo not given)	Autofluor 339 2.9 (not shown: Spn DPM-DC inh)
C=C(C)COc1ccc2c(C)c(C)c(=O)oc2c1OCC(=C)C	Autofluor 339 2.1 (not shown: Spn DPM-DC inh)
O=C(CN1CCC(O)(c2ccc(F)cc2)CC1)NCc1ccc(F)cc1	none
Cn1cc(C(=O)N2CCN(C(=O)c3ccco3)CC2)c2c3ccccc3n(C)c2c1=O	Autofluor 339 3.45
CCOC(=O)N1CCN(C(=O)c2cc(C)c3c(C)nn(-c4ccccc4)c3n2)CC1	none
O=C1CC(c2ccco2)CC2=C1C(c1ccccc1)n1nc(C(F)(F)F)nc1N2 (stereo not given)	Autofluor 339 2.8
COc1ccc(C2C=C(C)Nc3nc(SC)nn32)cc1 (stereo not given)	Autofluor 339 5.07 (not shown: Spn DPM-DC inh)
Cc1c2c(n3c(nc4ccccc43)c1C#N)N(Cc1cccnc1)CC2	Autofluor 339 5 (not shown: Spn DPM-DC inh)
COC(=O)c1ccc(OC(=O)c2ccco2)cc1	none
Cc1ccc(OCCN2CCCCCC2)c(C)c1	none
Cc1nnc(SCc2nnc(-c3ccc(Cl)cc3)o2)n1-c1ccccc1	none
Cc1coc2cc3oc(=O)c4c(c3cc12)CCCC4	none
CC(C(=O)N1CCN(c2ccccc2)CC1)N1C(=O)C2CC=CCC2C1=O (stereo not given)	none
O=c1oc2ccccc2cc1-c1nnc(-c2cccc(Br)c2)o1	Autofluor 339 3.9 (not shown: Spn DPM-DC inh)
C/C(=N\O)c1c(C)c2ccccc2n1C	none
CCOC(=O)c1cnn2c(C(F)(F)F)cc(-c3ccccc3)nc12	Autofluor 339 2.2 (not shown: Spn DPM-DC inh)
O=C(c1coc(=O)c(Br)c1)N1CCCc2ccccc21	Autofluor 339 2.4 (not shown: Spn DPM-DC inh)
O=C(Cc1ccccc1)Nc1ccc2oc(-c3cccnc3)nc2c1	Autofluor 339 2.3 (not shown: Spn DPM-DC inh)
Cc1ccc(-c2noc(CCC(=O)NCCN3CCc4ccccc4C3)n2)cc1	Spn PMK inh 25
CCC1CCCCN1C(=O)CSc1nnc(CNC(=O)c2ccco2)o1 (stereo not given)	none
CN1CCc2c(sc3c2c(=O)n(-c2ccccc2)c2nnc(SCc4ccc(F)cc4)n32)C1	Spn PMK inh active

From PubChem BioAssay
